Laboratory results: PubChem BioAssay AID1053122 (Broad Institute, 2014)
Results with a measured potency or affinity are listed apart.

Test: CTGF mRNA reduction in DLD1 cells – cell-based, DLD1 colon cancer, RT-qPCR, cherry-pick, dose response (AID 1053122)
Details: DLD1 CTGF mRNA (YAP1 pathway), 24 h; series mostly up to 26 µM; CTGF expression fold change (lower = inhibition): at the top concentration;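 active = CTGF level falls with dose and the fitted half-maximal dose is at most twice the top valid dose; inconclusive = flat fit with 30 to 70% drop, or a poor fit; inactive = the rest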

CTGF expression fold change (lower = inhibition), inactive:
CCCC#Cc1ccc([C@@H]2[C@@H](C#N)N(C(=O)CN3CCOCC3)[C@H]2CO)cc1 1.05 unspecified [at 23.5 µM]
C[C@@H]1CN([C@H](C)CO)C(=O)CCCn2nncc2CO[C@@H]1CN(C)C(=O)c1cc(-c2ccccc2)on1 0.625 unspecified
CC(C)(C)[S@@](=O)N1Cc2cc(C(=O)NCC(F)(F)F)nc(-c3cccc(-c4cccc(F)c4)c3)c2[C@H]1CCO 0.913 unspecified
CC(C)NC(=O)N[C@@H]1CC[C@H](CC(=O)NCCCN(C)C)O[C@@H]1CO 1.05 unspecified
C[C@@H]1CN([C@H](C)CO)C(=O)c2ccccc2-c2ccccc2CO[C@@H]1CN(C)Cc1ccc2c(c1)OCCN2C 0.751 unspecified
C[C@@H]1CN([C@H](C)CO)C(=O)c2cccc(NC(=O)c3nc4ccccc4s3)c2O[C@H]1CN(C)C(=O)Nc1ccc2c(c1)OCO2 0.622 unspecified [at 23.5 µM]
CN1C(=O)c2cc(NC(=O)Cc3cccs3)ccc2OC[C@@H]2O[C@@H](CC(=O)NCCc3ccncc3)CC[C@H]21 1.3 unspecified [at 23.5 µM]
CC(C)(C)[S@@](=O)N1Cc2cc(C(=O)NCCc3ccncc3)nc(-c3cccc(-c4cccc(C#N)c4)c3)c2[C@H]1CCO 0.415 unspecified
Cc1ccccc1-c1ccc([C@H]2[C@@H](CO)N3CCCCN(S(=O)(=O)Cc4ccccc4)C[C@@H]23)cc1 0.556 unspecified
